The source of these data is PubChem BioAssay (EPA / NIEHS).

The term AC50 denotes the concentration giving half of the maximal activity seen.

The structures appear in SMILES notation. Where “and” joins values, the source holds several entries; their conditions need not be identical. Equal entries are not always repeated. More than one record can exist for a structure, and the calls need not agree. Calls of active or inactive are those of the source. How the source made its calls: active means hit-call score of the fitted dose curve at least 0.9, where 1 is the maximum; inactive means score below 0.9.

Read-out in experiment [1]: TIMP metallopeptidase inhibitor 1 (TIMP1), TIMP1 (gene 7076)
The experiment can be described thus: BSK_hDFCGF_TIMP1: BioMAP Diversity Plus: hDFCGF Assay for TIMP metallopeptidase inhibitor 1 (TIMP1) Biomarker Activity (AID 2283062). Conditions: primary human foreskin fibroblasts; actives raise or lower the signal. The method, boiled down: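 Fibroblasts from human foreskin are treated with test chemical and harvested at 24 h. TIMP-1 is quantified by ELISA, and gain or loss of signal is scored against DMSO.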

Read-out in experiment [2]: Matrix Metallopeptidase 1 (MMP1), MMP1 (gene 4312)
Put plainly: BSK_hDFCGF_MMP1: BioMAP Diversity Plus: hDFCGF Assay for Matrix Metallopeptidase 1 (MMP1) Biomarker Activity (AID 2283064). Particulars: primary human foreskin fibroblasts; actives raise or lower the signal. The method in brief:
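ELISA read-out of MMP1 from human foreskin fibroblasts (primary skin cells), 24 h post-dose. Gain or loss of signal was fitted bidirectionally versus DMSO negative control; cytotoxicity was checked by SRB in parallel cultures.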

Read-out in experiment [3]: Vascular cell adhesion molecule 1 (VCAM1), VCAM1 (gene 7412)
Put plainly: BSK_hDFCGF_VCAM1: BioMAP Diversity Plus: hDFCGF Assay for Vascular cell adhesion molecule 1 (VCAM1) Biomarker Activity (AID 2283065).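 On AC50: VCAM-1 protein level quantified by ELISA after 24 h chemical exposure.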 Particulars: primary human foreskin fibroblasts; actives raise or lower the signal. The method in brief:
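Cells are dosed, cultured for 24 h, then VCAM-1 is quantified by ELISA; signal increases and decreases are both fitted relative to DMSO.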

Read-out in experiment [4]: Plasminogen activator inhibitor-1 (PAI1), SERPINE1 (gene 5054)
Put plainly: BSK_hDFCGF_PAI1: BioMAP Diversity Plus: hDFCGF Assay for Plasminogen activator inhibitor-1 (PAI1) Biomarker Activity (AID 2283066). Conditions: primary human foreskin fibroblasts; actives raise or lower the signal. The method, boiled down: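 ELISA readout of PAI-1 from primary human skin fibroblast cultures, 24 h after compound addition. Gain or loss of signal was fitted bidirectionally against DMSO baseline.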

Read-out in experiment [5]: Intercellular Adhesion Molecule 1 (ICAM1), ICAM1 (gene 3383)
The experiment can be described thus: BSK_KF3CT_ICAM1: BioMAP Diversity Plus: KF3CT Assay for Intercellular Adhesion Molecule 1 (ICAM1) Biomarker Activity (AID 2283067). Conditions: primary human keratinocytes with fibroblasts; actives raise or lower the signal. The method, boiled down: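 Dose the keratinocyte/fibroblast co-culture, wait 24 h, measure ICAM-1 by ELISA, then fit increases or decreases against DMSO. Cytotoxicity is checked in parallel cultures by SRB total-protein staining.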

Read-out in experiment [6]: Interferon-gamma inducible Protein 10 (IP10), CXCL10 (gene 3627)
The experiment can be described thus: BSK_KF3CT_IP10: BioMAP Diversity Plus: KF3CT Assay for Interferon-gamma inducible Protein 10 (IP10) Biomarker Activity (AID 2283068). Conditions: primary human keratinocytes with fibroblasts; actives raise or lower the signal. The method, boiled down:
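Signal is secreted/surface IP-10 by ELISA in a human primary skin co-culture of keratinocytes and foreskin fibroblasts, taken 24 h post-dosing; DMSO served as negative control.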

Experiment [7] can be described thus: BSK_KF3CT_SRB: Viability Assessment in the BioMAP Diversity Plus: KF3CT Assay (AID 2283069). Particulars: primary human keratinocytes with fibroblasts. The method in brief:
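SRB read-out at 560 nm (0.1% stain, TCA-fixed cells) gauges overt cytotoxicity in a human skin keratinocyte–fibroblast co-culture 24 h post-dosing. Signal change was fitted bidirectionally relative to DMSO control.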

Read-out in experiment [8]: Interleukin-1 alpha (IL1a), IL1A (gene 3552)
Put plainly: BSK_KF3CT_IL1a: BioMAP Diversity Plus: KF3CT Assay for Interleukin-1 alpha (IL1a) Biomarker Activity (AID 2283070). Particulars: primary human keratinocytes with fibroblasts; actives raise or lower the signal. The method, boiled down:
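Primary skin co-culture (keratinocytes, foreskin fibroblasts), 24 h exposure; ELISA for IL-1a; bidirectional curve fit vs DMSO.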

Read-out in experiment [9]: TIMP metallopeptidase inhibitor 2 (TIMP2), TIMP2 (gene 7077)
Put plainly: BSK_KF3CT_TIMP2: BioMAP Diversity Plus: KF3CT Assay for TIMP metallopeptidase inhibitor 2 (TIMP2) Biomarker Activity (AID 2283071). Particulars: primary human keratinocytes with fibroblasts; actives raise or lower the signal. The method in brief: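 ELISA readout of TIMP-2 in keratinocyte plus foreskin fibroblast co-cultures (human skin primary cells), 24 h post-dose. Gain or loss of signal fitted relative to DMSO.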

Read-out in experiment [10]: Transforming growth factor beta 1 (TGFb1), TGFB1 (gene 7040)
Put plainly: BSK_KF3CT_TGFb1: BioMAP Diversity Plus: KF3CT Assay for Transforming growth factor beta 1 (TGFb1) Biomarker Activity (AID 2283072). Particulars: primary human keratinocytes with fibroblasts; actives raise or lower the signal. The method in brief:
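Read-out: ELISA for TGF-b1 in keratinocyte/foreskin fibroblast human skin co-culture, 24 h after dosing; bidirectional curve fit vs DMSO baseline; gain or loss of signal scored.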

Read-out in experiment [11]: C-C motif chemokine 2 (Homo sapiens) (UniProt P13500)
The experiment can be described thus: BSK_KF3CT_MCP1: BioMAP Diversity Plus: KF3CT Assay for Monocyte Chemoattractant Protein 1 (MCP1/CCL2) Biomarker Activity (AID 2283073). Conditions: primary human keratinocytes with fibroblasts; actives raise or lower the signal. The method, boiled down:
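Keratinocytes and foreskin fibroblasts were co-cultured, dosed with chemical, and sampled 24 h later. MCP-1 was quantified by ELISA, and the endpoint was analyzed with bidirectional fitting using DMSO as negative control.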

Read-out in experiment [12]: Matrix Metallopeptidase 9 (MMP9), MMP9 (gene 4318)
Put plainly: BSK_KF3CT_MMP9: BioMAP Diversity Plus: KF3CT Assay for Matrix Metallopeptidase 9 (MMP9) Biomarker Activity (AID 2283074).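 On AC50: MMP9 protein level quantified by ELISA in the co-culture.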 Particulars: primary human keratinocytes with fibroblasts; actives raise or lower the signal. The method in brief:
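ELISA read-out of MMP-9 at 24 h post-dosing in a co-culture of human skin keratinocytes and foreskin fibroblasts. Gain or loss of signal was fitted in both directions against DMSO.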

Read-out in experiment [13]: urokinase plasminogen activator (uPA), PLAU (gene 5328)
The experiment can be described thus: BSK_KF3CT_uPA: BioMAP Diversity Plus: KF3CT Assay for urokinase plasminogen activator (uPA) Biomarker Activity (AID 2283075). Conditions: primary human keratinocytes with fibroblasts; actives raise or lower the signal. The method in brief:
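Skin co-culture (keratinocytes + foreskin fibroblasts), human primary; 24 h post-dose; uPA by ELISA; gain/loss fit vs DMSO baseline.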

Read-out in experiment [14]: E-selectin (Homo sapiens) (UniProt P16581)
Put plainly: BSK_LPS_Eselectin: BioMAP Diversity Plus: LPS Assay for Eselectin Biomarker Activity (AID 2283077). Conditions: primary human HUVEC with PBMC; actives raise or lower the signal. The method, boiled down: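 Signal of E-selectin, detected by ELISA, served as the endpoint; cells were umbilical vein endothelium with PBMC, read 24 h after treatment. DMSO defined baseline, and both increases and decreases were fitted.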

Read-out in experiment [15]: Interleukin-8 (IL8), CXCL8 (gene 3576)
Put plainly: BSK_LPS_IL8: BioMAP Diversity Plus: LPS Assay for Interleukin-8 (IL8) Biomarker Activity (AID 2283078). Particulars: primary human HUVEC with PBMC; actives raise or lower the signal. The method in brief:
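Endothelial cells and PBMC from human donors are co-cultured, treated with chemicals and LPS, then assayed for IL-8 by ELISA after 24 h. Parallel SRB staining (0.1% SRB after 10% TCA fixation, 560 nm) flags cytotoxicity.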

The nature of experiment [16]: BSK_LPS_SRB: Viability Assessment in the BioMAP Diversity Plus: LPS Assay (AID 2283079).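 Further: total protein by sulforhodamine B absorbance as a cytotoxicity measure; measured one day after compound addition.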 Particulars: primary human HUVEC with PBMC. The method in brief:
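Overt cytotoxicity was gauged by sulforhodamine B total-protein staining in a primary human vascular endothelial and mononuclear cell co-culture 24 h post-dosing. Activity was fitted in both directions relative to DMSO.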

Read-out in experiment [17]: Interleukin-1 alpha (IL1a), IL1A (gene 3552)
The experiment can be described thus: BSK_LPS_IL1a: BioMAP Diversity Plus: LPS Assay for Interleukin-1 alpha (IL1a) Biomarker Activity (AID 2283080). Particulars: primary human HUVEC with PBMC; actives raise or lower the signal. The method, boiled down:
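Measured: IL-1 alpha via ELISA at 24 h in LPS-activated human umbilical vein endothelium–PBMC co-culture. Baseline: DMSO, bidirectional fitting.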

Read-out in experiment [18]: Monokine induced gamma interferon (MIG), CXCL9 (gene 4283)
The experiment can be described thus: BSK_hDFCGF_MIG: BioMAP Diversity Plus: hDFCGF Assay for Monokine induced gamma interferon (MIG) Biomarker Activity (AID 2283063). Conditions: primary human foreskin fibroblasts; actives raise or lower the signal. The method in brief: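 MIG signal, determined by ELISA, reflects 24 h chemical exposure of human skin primary fibroblasts. DMSO serves as negative control and baseline.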

Read-out in a further experiment: CD40, CD40 (gene 958)
The experiment can be described thus: BSK_LPS_CD40: BioMAP Diversity Plus: LPS Assay for CD40 Biomarker Activity (AID 2283076). Conditions: primary human HUVEC with PBMC; actives raise or lower the signal. The method in brief: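 CD40 signal, measured by ELISA, is fitted in both directions relative to DMSO vehicle. The system is an LPS-driven human vascular primary co-culture of endothelial cells and PBMC, sampled 24 h after compound addition.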

Read-out in experiment [19]: Monocyte Chemoattractant Protein-1 (MCP1), CCL2 (gene 6347)
Put plainly: BSK_LPS_MCP1: BioMAP Diversity Plus: LPS Assay for Monocyte Chemoattractant Protein-1 (MCP1) Biomarker Activity (AID 2283081). Conditions: primary human HUVEC with PBMC; actives raise or lower the signal. The method in brief:
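LPS-stimulated HUVEC/PBMC co-culture; chemical, 24 h; MCP-1 by ELISA; bidirectional fit vs DMSO; cytotoxicity via SRB (0.1% stain, 10% TCA fix, 560 nm) in parallel wells.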

Chain of E-selectin (Homo sapiens) (P16581 whole entry, looked up): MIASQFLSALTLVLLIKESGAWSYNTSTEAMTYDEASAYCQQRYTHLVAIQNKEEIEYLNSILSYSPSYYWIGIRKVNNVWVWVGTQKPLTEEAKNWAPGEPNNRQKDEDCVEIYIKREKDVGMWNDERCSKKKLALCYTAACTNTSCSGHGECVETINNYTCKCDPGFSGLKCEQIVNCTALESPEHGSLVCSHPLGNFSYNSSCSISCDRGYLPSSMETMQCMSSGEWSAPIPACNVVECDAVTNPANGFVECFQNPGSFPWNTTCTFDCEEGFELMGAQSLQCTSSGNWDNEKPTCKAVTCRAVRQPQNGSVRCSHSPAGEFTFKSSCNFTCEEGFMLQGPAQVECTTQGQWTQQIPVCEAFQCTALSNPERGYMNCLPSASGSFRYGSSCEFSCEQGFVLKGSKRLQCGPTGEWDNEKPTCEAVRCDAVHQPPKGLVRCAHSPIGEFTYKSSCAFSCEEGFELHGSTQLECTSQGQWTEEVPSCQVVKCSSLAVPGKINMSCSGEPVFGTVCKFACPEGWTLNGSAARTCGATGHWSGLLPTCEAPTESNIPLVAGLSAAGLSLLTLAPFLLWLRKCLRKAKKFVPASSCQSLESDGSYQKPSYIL

In the case of `CCOCCOC(C)=O`, the outcome in experiment [1], in experiment [2], in [3], in experiment [4], in experiment [5] and in [6] was inactive. The outcome in [7], in experiment [8], in experiment [9], in experiment [10], in experiment [11] and in experiment [12] was inactive. Further, the result in [13], in experiment [14], in [15], in experiment [16] and in [17] was inactive.
For `Nn1cnnc1`, the outcome in experiment [1], in experiment [18], in experiment [2], in experiment [3], in experiment [4] and in experiment [5] was inactive. The outcome in experiment [6], in [8], in [9], in experiment [10], in experiment [11] and in experiment [12] was inactive. Also, the outcome is “inactive” in [13]; “inactive” with CD40, CD40 (gene 958); “inactive” in experiment [14]; “inactive” in experiment [15]; “inactive” in experiment [16]; “inactive” in experiment [17]. For the same molecule, in experiment [19], the outcome was inactive.
`O=S(=O)(O)C(F)(F)C(F)(F)C(F)(F)C(F)(F)C(F)(F)C(F)(F)F`: the result in [1], in experiment [18], in [2], in [3], in [4] and in experiment [5] was inactive. Moreover, the outcome in [6], in experiment [8], in experiment [9], in experiment [10], in experiment [11] and in [12] was inactive. Besides, the outcome in experiment [13], in experiment [14], in experiment [15], in experiment [16] and in experiment [17] was inactive. Further, in experiment [15], the concentration at half-maximal activity (AC50) is 14.6 µM (active) and 43.9 µM (active).
As for `O=C(N[C@H]1CN2CCC1CC2)c1cc2ccoc2cn1`, the outcome in experiment [1], in [2], in experiment [3], in experiment [4], in experiment [5] and in experiment [6] was inactive. The outcome in experiment [7], in experiment [8], in [9], in experiment [10], in experiment [11] and in experiment [12] was inactive. For the same molecule, the outcome in experiment [13], in [14], in experiment [15], in experiment [16] and in experiment [17] was inactive.
For `Nc1ccc(-c2ccc(N)cc2)cc1`, the result in [1], in [2], in [3], in experiment [4], in [5] and in experiment [6] was inactive. The result in experiment [7], in [8], in experiment [9], in experiment [10], in [11] and in experiment [12] was inactive. For the same molecule, the outcome in experiment [13], in experiment [14], in [15], in experiment [16] and in [17] was inactive.
`CC(C)(c1ccccc1)c1ccc(O)cc1`: the AC50 was 32 µM (active) in [1]; 39 µM (active) in experiment [18]; 32.8 µM (active) in experiment [2]; 34.7 µM (active) in [3]; 32.2 µM (active) in experiment [4]; 36.9 µM (active) in experiment [5]. In addition, the AC50 in [6] is 35.9 µM (active); in experiment [7], 33.1 µM (active); in experiment [8], 31.2 µM (active); in [9], 34.3 µM (active); in [10], 34.5 µM (active); in [11] it was 34.8 µM (active). Also, the AC50 in experiment [12] is 31.4 µM (active); in experiment [13] it was 31.5 µM (active); in experiment [14], 36.7 µM (active); in experiment [15], 35.3 µM (active); in experiment [16] it was 33.1 µM (active); in experiment [17] it was 36.3 µM (active).
